According to the supplement of paper PMC11732987, “Enantioselective OTUD7B fragment discovery through chemoproteomics screening and high-throughput optimisation” (Communications Chemistry, 2025):

Tests used:
Test in all cases: log2 ratio of Biotin-Ahx-Ub-VS probe labelling (fragment/DMSO); higher = less target engagement (more negative = stronger competition), active = hit call of the paper (q ≤ 0.05, log2 ratio ≤ -1)
Details in all cases: compound concentration: 200 uM; treatment time: 3 h
USP34 = USP34 (UniProt Q70CQ2)
Procedure, shortened: (§1)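 Labelling with Biotin-Ahx-Ub-VS (0.5 µM final, 1 h) followed a 3 h triplicate treatment of HEK293T lysate (495 µg per sample, Tris/CHAPS/IGEPAL buffer with protease inhibitors) with fragment at 200 µM or vehicle. Labelled DUBs were NeutrAvidin-enriched, digested with LysC and trypsin, and run by diaPASEF LC-MS/MS. The values, average log2 fragment/vehicle ratios by unpaired t-test, come from global-median-normalised Spectronaut label-free quantities. Proteins with ≥2 unique peptides were used.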

USP36 = target: T1, USP36 (UniProt Q9P275)
T1 sequence (whole entry): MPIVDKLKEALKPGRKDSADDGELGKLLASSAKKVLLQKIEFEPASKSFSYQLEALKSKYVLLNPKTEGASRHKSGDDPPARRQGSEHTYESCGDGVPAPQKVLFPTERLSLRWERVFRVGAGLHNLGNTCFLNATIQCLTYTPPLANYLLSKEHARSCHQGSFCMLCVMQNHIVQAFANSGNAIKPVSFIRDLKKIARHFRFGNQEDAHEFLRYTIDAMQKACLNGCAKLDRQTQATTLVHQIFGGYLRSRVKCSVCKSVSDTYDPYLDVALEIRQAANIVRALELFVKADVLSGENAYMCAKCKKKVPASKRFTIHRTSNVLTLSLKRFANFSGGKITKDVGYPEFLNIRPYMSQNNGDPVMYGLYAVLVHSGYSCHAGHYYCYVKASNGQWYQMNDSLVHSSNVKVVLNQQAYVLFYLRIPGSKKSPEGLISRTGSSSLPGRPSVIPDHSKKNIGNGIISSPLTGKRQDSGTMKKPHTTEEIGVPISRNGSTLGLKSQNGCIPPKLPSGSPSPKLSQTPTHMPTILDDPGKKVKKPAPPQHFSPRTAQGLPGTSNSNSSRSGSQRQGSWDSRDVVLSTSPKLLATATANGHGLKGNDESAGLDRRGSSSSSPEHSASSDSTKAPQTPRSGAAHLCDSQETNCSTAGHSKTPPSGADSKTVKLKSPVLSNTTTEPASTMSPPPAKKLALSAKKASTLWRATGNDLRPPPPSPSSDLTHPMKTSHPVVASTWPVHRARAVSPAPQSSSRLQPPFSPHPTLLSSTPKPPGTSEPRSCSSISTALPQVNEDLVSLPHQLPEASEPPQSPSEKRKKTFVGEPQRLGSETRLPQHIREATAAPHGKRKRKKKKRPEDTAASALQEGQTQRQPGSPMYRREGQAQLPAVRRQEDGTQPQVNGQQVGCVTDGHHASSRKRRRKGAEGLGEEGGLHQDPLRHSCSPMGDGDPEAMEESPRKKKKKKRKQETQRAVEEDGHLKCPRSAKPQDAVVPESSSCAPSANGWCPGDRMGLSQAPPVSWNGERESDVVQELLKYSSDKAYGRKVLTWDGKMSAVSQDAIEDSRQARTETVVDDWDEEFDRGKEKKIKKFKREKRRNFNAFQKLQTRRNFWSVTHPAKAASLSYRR
Procedure, shortened: as §1

USP38 = target: T2, USP38 (UniProt Q8NB14)
T2 sequence (whole entry): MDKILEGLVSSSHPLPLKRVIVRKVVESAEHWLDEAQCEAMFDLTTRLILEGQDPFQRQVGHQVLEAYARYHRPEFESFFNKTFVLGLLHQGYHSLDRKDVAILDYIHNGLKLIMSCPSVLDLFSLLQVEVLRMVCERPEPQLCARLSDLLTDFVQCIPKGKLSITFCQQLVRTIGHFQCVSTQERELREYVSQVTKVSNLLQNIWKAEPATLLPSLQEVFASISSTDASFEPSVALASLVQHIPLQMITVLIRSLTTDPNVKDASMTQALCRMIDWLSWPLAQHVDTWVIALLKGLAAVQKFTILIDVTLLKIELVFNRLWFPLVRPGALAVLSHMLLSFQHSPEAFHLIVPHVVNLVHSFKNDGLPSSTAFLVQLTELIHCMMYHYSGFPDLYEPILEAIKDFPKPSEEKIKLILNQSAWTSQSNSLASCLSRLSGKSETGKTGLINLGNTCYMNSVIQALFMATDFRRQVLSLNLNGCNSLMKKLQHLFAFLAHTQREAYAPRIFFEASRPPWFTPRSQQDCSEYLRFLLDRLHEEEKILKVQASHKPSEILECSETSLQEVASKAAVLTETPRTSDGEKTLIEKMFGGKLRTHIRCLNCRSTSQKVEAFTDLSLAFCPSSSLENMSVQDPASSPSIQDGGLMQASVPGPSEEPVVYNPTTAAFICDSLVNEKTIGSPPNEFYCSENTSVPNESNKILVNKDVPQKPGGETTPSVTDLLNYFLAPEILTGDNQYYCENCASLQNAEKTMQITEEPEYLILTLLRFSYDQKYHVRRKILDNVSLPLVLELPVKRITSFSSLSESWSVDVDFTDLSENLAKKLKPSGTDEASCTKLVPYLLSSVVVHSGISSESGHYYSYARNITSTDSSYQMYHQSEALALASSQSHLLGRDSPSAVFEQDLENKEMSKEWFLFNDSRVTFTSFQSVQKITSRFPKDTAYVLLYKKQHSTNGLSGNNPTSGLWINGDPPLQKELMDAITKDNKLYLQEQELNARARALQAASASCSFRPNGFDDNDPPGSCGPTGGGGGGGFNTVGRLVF
Procedure, shortened: as §1

USP39 = target: T3, USP39 (UniProt Q53GS9)
T3 sequence (whole entry): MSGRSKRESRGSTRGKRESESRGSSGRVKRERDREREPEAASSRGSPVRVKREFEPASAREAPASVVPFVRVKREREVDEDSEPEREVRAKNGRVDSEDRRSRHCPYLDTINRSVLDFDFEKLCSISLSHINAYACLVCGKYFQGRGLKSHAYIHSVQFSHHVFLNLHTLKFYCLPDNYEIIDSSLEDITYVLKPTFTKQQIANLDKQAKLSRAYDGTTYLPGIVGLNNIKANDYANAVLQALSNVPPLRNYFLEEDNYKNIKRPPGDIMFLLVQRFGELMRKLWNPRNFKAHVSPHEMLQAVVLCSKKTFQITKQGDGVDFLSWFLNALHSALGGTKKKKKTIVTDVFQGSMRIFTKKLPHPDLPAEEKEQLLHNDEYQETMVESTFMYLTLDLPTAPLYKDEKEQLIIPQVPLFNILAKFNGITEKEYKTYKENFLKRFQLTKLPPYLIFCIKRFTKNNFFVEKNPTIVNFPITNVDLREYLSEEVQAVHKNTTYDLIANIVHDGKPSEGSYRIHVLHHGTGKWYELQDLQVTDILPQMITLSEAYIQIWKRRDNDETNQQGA
Procedure, shortened: as §1

USP4 = target: T4, USP4 (UniProt Q13107)
T4 sequence (whole entry): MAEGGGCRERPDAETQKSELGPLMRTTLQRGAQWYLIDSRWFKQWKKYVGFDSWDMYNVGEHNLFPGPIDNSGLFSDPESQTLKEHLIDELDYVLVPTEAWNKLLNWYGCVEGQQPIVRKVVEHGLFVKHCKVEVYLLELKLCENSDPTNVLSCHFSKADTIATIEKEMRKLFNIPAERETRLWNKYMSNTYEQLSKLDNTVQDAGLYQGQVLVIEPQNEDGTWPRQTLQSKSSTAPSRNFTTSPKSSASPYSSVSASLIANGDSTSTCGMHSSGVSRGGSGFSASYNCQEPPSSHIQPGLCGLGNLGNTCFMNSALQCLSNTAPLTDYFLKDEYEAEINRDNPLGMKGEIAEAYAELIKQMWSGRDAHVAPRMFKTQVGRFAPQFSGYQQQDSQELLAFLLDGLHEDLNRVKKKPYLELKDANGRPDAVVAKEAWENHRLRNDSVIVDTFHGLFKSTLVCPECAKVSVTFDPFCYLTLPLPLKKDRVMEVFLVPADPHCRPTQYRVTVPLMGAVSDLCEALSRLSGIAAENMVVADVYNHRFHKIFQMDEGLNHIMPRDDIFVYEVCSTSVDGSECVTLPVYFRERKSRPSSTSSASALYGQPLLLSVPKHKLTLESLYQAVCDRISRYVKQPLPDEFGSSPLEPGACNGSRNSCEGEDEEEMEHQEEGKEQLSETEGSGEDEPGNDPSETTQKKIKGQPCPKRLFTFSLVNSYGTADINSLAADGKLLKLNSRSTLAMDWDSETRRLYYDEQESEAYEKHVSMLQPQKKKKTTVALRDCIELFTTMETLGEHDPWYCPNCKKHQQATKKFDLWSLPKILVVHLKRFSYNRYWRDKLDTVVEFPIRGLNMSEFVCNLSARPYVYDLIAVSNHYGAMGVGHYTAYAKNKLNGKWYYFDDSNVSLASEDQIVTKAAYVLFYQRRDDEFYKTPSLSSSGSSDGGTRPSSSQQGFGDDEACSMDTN
Procedure, shortened: as §1

Measured: log2 ratio of Biotin-Ahx-Ub-VS probe labelling

USP34, sequence (Q70CQ2 whole entry, the tested form may be a part): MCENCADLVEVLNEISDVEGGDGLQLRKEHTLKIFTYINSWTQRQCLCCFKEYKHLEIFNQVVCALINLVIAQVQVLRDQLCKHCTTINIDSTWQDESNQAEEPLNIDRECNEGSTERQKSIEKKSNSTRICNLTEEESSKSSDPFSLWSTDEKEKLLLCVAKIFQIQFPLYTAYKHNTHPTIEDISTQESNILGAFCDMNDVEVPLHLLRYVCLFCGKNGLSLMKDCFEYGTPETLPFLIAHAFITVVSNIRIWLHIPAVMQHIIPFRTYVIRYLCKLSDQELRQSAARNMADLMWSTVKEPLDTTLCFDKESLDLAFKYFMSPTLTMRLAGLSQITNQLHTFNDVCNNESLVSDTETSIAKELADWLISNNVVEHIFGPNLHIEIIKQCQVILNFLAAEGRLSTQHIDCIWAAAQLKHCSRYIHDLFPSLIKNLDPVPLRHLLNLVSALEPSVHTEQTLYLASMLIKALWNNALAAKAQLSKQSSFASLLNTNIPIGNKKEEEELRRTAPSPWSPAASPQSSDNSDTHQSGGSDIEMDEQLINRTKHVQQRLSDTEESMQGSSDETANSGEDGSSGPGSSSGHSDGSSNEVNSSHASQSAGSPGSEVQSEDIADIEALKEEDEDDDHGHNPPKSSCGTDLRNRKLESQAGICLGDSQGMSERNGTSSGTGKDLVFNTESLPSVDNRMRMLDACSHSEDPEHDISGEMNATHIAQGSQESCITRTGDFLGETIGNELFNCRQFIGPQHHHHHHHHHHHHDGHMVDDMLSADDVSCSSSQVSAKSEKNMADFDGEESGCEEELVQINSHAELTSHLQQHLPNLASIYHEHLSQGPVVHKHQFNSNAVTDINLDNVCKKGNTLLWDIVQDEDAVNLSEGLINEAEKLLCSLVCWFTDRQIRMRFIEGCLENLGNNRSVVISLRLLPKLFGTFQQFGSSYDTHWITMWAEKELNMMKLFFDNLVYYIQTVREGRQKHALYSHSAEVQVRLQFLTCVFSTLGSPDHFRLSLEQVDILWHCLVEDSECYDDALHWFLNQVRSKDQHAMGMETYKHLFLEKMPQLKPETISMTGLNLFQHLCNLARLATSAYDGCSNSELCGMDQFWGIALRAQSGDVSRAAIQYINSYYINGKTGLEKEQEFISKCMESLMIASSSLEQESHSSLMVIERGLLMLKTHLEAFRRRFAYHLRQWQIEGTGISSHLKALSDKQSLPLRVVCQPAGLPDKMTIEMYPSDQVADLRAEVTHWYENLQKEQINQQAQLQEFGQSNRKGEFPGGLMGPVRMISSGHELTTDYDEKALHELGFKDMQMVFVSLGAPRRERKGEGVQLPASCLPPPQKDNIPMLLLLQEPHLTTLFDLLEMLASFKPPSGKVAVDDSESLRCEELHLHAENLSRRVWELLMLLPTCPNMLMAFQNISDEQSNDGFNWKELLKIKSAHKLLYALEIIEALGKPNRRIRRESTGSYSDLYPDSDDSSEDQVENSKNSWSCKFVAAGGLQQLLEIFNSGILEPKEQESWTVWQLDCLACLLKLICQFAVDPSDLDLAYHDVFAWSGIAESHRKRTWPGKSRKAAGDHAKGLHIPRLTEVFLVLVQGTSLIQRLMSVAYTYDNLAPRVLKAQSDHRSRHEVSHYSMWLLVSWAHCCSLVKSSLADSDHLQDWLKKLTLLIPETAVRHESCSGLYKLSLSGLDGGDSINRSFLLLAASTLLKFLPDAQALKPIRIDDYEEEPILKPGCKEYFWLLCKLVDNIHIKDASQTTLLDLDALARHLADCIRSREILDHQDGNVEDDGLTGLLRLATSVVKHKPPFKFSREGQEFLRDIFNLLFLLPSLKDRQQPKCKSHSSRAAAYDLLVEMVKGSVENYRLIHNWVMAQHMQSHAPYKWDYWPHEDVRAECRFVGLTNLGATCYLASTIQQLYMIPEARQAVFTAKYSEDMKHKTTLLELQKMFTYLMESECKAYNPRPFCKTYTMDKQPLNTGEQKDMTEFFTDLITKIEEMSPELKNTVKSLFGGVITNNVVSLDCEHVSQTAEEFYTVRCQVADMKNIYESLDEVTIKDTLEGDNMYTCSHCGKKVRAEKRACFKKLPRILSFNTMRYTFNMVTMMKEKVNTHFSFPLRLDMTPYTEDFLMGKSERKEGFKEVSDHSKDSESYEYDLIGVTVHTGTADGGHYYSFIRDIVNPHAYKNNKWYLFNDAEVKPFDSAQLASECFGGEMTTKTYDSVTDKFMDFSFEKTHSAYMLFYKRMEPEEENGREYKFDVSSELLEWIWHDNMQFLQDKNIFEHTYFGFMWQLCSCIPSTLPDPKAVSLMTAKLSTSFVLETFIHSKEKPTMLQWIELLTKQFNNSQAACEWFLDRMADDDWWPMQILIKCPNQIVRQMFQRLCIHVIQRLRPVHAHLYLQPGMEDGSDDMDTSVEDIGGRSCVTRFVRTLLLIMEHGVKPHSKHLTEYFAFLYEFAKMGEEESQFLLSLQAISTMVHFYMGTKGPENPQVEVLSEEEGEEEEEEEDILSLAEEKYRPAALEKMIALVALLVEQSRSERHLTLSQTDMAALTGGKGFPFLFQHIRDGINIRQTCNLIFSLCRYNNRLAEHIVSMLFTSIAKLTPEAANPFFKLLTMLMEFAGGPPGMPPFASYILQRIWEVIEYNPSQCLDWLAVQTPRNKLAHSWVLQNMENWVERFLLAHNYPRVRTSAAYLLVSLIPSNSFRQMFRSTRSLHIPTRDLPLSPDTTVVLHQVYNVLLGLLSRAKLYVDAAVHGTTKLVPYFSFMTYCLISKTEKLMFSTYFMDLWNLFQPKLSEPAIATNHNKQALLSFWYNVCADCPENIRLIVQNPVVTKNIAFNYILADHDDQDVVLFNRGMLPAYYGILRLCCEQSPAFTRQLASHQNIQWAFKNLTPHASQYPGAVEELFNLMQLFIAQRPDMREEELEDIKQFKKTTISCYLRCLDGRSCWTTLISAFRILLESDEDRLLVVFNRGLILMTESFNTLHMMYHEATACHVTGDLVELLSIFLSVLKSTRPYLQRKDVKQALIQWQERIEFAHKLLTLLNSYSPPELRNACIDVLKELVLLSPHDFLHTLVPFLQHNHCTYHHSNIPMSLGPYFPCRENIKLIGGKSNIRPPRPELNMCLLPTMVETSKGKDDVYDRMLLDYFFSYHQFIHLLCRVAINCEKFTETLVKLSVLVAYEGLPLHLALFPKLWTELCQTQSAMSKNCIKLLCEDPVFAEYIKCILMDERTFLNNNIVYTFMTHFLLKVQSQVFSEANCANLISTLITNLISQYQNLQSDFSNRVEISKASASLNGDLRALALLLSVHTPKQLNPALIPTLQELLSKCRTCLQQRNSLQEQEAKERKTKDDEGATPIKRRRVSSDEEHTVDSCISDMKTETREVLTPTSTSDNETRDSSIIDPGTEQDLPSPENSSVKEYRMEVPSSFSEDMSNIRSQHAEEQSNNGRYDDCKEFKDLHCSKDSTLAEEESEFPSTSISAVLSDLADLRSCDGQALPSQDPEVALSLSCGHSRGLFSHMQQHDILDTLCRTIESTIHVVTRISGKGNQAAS

N#Cc1ccc(Cl)cc1NC(=O)CCl
inactive: USP34 -0.22 | USP36 0.137 | USP38 -0.0529 | USP39 -0.0922 | USP4 -0.0565
